Screens from PubChem BioAssay.
TDP1 cell noCPT = qHTS for Inhibitors of human tyrosyl-DNA phosphodiesterase 1 (TDP1): qHTS in cells in absence of CPT. DT40 Tdp1-/- hTDP1 cells, no CPT, ATP luminescence, 48 h. Potency, µM (series often up to 46.2 µM), for the others: at the highest dose activity change, negative = growth inhibition, hits mostly inhibitors. 420,000 tested, 15% active. AID 686978, 2013; note: potency is the fitted concentration of half-maximal effect; % is set by controls: 0 for no effect and ±100 for the full control effect; nearly all actives have a fitted effect of over 55% in size
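Growth kinetics read by CellTiter-Glo luminescence after ≥48 hr at 37 °C. Cells: DT40 Tdp1-/- stably carrying human TDP1, 400 per well, compound exposure in the absence of CPT (DMSO vehicle).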
HepG2 tox = HepG2 cytotoxicity, counter-screen for TGF-b inhibitors; HepG2 CAGA-GFP viability, ATP luminescence, 18 h; Potency, µM (doses to about 46.1 µM), for inactives: at the highest dose activity change, negative = cytotoxicity, actives largely listed as cytotoxic; 410,000 tested, 0.76% active; note: potency is the fitted concentration of half-maximal effect
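CellTiter-Glo luminescence gave cytotoxicity after 18 hours at 37 degrees C. The cells were HepG2 CAGA-GFP in 1% FBS DMEM, stimulated with 500 pg/mL TGF-beta after compound addition. %Activity was normalised to no-cell wells (complete cell-killing) and DMSO (no toxicity), and curves were fitted and classified.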
DT40 TDP1 CPT = growth inhibition of DT40 Tdp1-/-;hTDP1 cells with camptothecin (screen for TDP1 inhibitors); chicken DT40 Tdp1-/-;hTDP1 cells + 20 nM CPT, ATP luminescence, 48 h; Potency, µM (titrated, usually from 46.2 µM), without a hit: at the top dose activity change, negative = growth inhibition, usual class: inhibitors; 420,000 tested, 12% active; note: potency is the fitted concentration of half-maximal effect; % is set by controls: 0 for no effect and ±100 for the full control effect; nearly all actives have a fitted effect of over 55% in size
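Chicken DT40 Tdp1-/- cells stably complemented with human TDP1 were seeded at 400 cells/well in medium containing 20 nM camptothecin, exposed to pin-transferred compounds, and grown at 37 °C for at least 48 hr. Viability was read as ATP luminescence.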
IL-1B inflam inh = blocks inflammasome-driven IL-1 beta release | THP-1 LPS/ATP IL-1B secretion, AlphaLISA, 16 h; active compounds read low | activity change, % at 57.5 µM | 360,000 tested, 4.7% active | AID 743279; in the data active = activity change below about -50%; inconclusive = mostly about -30% to -49%; note: % is set by controls: 0 for no effect and ±100 for the full control effect
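THP-1 cells pretreated 1 hr with compounds (up to 57.5 uM final), then stimulated with LPS (250 ng/mL final) plus ATP (1.25 mM final); secreted IL-1B measured by AlphaLISA after 16 hr, decreased signal indicating inhibition.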
TGFb SMAD3 inh = inhibitors of TGF-b signaling. HepG2 CAGA-GFP TGF-b/SMAD3 reporter, GFP fluorescence, 18 h; TGF-beta stimulated, 500 pg/mL final. 410,000 tested, 1.2% active. Potency, µM (titrated, usually from 46.1 µM), without a hit: top-dose activity, negative = inhibition, most hits filed as inhibitors; note: potency is the fitted concentration of half-maximal effect; % is set by controls: 0 for no effect and ±100 for the full control effect; nearly all actives have a fitted effect of over 65% in size
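Smad-responsive CAGA-GFP expression was quantified in HEPG2 cells exposed to compounds and 500 pg/mL final TGF-beta for 18 h at 37 degrees C; unstimulated wells defined full inhibition.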
ASM inhibitor = blocks human secretory acid sphingomyelinase; 340,000 tested, 0.006% active; Potency, µM (doses to about 57.5 µM), for the others: at the top dose activity change, negative = inhibition, hits mostly inhibitors; placental ASM, HMU-PC fluorogenic substrate, 60 min; P17405; note: potency is the fitted concentration of half-maximal effect
Target sequence (P17405 47-631 limits assumed): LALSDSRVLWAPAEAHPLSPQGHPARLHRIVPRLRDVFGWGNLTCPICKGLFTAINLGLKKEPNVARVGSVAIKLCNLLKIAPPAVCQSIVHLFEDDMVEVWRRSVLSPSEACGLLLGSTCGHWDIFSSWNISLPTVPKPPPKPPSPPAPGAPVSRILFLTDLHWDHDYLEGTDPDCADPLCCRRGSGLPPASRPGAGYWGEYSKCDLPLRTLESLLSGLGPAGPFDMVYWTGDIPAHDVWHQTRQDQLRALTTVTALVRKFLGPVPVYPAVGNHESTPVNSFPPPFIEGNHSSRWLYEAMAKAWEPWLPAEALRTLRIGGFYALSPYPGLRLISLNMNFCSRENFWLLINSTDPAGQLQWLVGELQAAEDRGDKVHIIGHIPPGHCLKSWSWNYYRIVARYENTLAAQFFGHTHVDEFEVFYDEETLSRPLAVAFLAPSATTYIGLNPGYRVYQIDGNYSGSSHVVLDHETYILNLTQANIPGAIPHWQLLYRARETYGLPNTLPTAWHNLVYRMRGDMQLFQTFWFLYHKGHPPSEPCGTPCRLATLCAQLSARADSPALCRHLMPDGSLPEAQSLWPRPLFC
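Human placenta-derived ASM enzyme was preincubated with compound for 10 minutes at room temperature, then given fluorogenic substrate HMU-PC0 (9 uM final) for 60 minutes at 37 °C; a pH 10 stop preceded fluorescence reading at Ex 386/Em 447 nm.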
An asterisk follows results filed as active; ? = inconclusive; . = no result given. An excerpt weighted towards active compounds, which were near 19% of everything screened. Unless noted, calls come from the whole dose curve; as a rule, active = well fitted curve in the direction sought with a large enough effect; inconclusive = small, poorly fitted or top-dose-only effect, or another doubt; inactive = no such curve, though single readings can be large; an effect the other way counts as inactive or inconclusive.

SMILES	TDP1 cell noCPT	HepG2 tox	DT40 TDP1 CPT	IL-1B inflam inh	TGFb SMAD3 inh	ASM inhibitor
O=C1C=CC2C(c3ccc4c(c3)OCO4)CC1N2Cc1ccccc1 (configuration not stated)	6.5µM*	0%	8.2µM*	-18	5%	1%
N#Cc1c(NC(=O)Cn2c(=O)oc3ccccc32)oc(-c2ccccc2)c1-c1ccccc1	8.2µM*	8%	9.2µM*	0	?	-8%
Cc1nn(-c2ccccc2)c(C)c1NC(=O)COc1ccc(F)cc1Cl	21µM*	-14%	23µM*	-4	-1%	6%
Cc1cccc(NC(=S)/N=C(\N)Nc2nc(C)c3ccc(C)cc3n2)c1	12µM*	-8%	15µM*	-6	?	?
COc1ccc(-c2nn(-c3ccccc3)cc2C(=O)NC(=S)N2CCOCC2)cc1OC	?	-3%	?	-19	3%	0%
CCCCn1cnc2c(sc3nc4c(cc32)CSC(C)(C)C4)c1=O	?	-1%	?	-7	-3%	-1%
O=C(c1ccc2c(c1)OCO2)N1CCN(CCN2C(=O)c3cccc4cccc(c34)C2=O)CC1	-29%	-40%	12%	20	-1%	-1%
O=C(Nc1ccc(Cl)c(S(=O)(=O)N2CCCCC2)c1)c1cccnc1	?	-33%	18µM*	0	-23%	-3%
CC(=O)Nc1sc(N/N=C/c2ccc(O)cc2)nc1-c1ccc(C)cc1	11%	6%	-17%	-3	0%	10%
CC(=O)Nc1cccc(NC(=O)c2cccc(OCc3ccccc3)c2)c1	18µM*	-22%	21µM*	68	-14%	-13%
O=C(NNC(=S)Nc1cccc(C(F)(F)F)c1)c1ccccc1Cl	18µM*	-84%	?	?	14µM*	5%
Cc1ccc(-c2nc(S(=O)(=O)c3ccccc3)c(N3CCN(c4ccccc4)CC3)o2)cc1	?	-2%	?	.	?	.
O=C(C[C@@H]1C[C@@H]2c3cc(NS(=O)(=O)c4ccc(F)cc4)ccc3O[C@@H]2[C@H](CO)O1)NCc1ccc(Oc2ccccc2)cc1	?	-53%	?	-11	?	.
O=C(CC12CC3CC(CC(C3)C1)C2)Nc1c(F)cccc1F	?	-25%	?	-4	-17%	-2%
Cc1ccc2[nH]c(CSc3nnc(C)s3)cc(=O)c2c1	-19%	4%	-2%	.	-8%	.
CNC(=S)N1CCN(c2ccc(Cl)c(Cl)c2)CC1	16µM*	-23%	23µM*	-58*	-16%	-5%
O=c1cc(/C=C/c2ccc([N+](=O)[O-])cc2)c2ccccc2[nH]1	-6%	15%	-20%	.	35%	.
Cc1ccc(NS(=O)(=O)c2ccc(-c3coc(C)n3)cc2)c(Br)c1	-11%	-27%	-14%	43	-2%	-9%
CCCCNC(=O)c1nc(C2CCN(S(=O)(=O)c3ccc(Cl)cc3)CC2)oc1-c1ccccc1	7.3µM*	.	7.3µM*	0	.	.
Cc1ccc(CNC(=O)CC2Oc3ccccc3NC2=O)cc1 (configuration not stated)	-17%	-4%	-1%	.	1%	.
Cc1cc(OCCn2cc(C(=O)c3cccs3)c3ccccc32)ccc1Cl	16µM*	-1%	16µM*	.	-18%	.
CCN1CCc2c(sc(NC(=O)COc3ccccc3)c2C(=O)OC)C1	?	-22%	?	?	14%	1%
COc1cc(Cc2nc3ccccc3n2C(C)c2nc3ccccc3[nH]2)cc(OC)c1 (configuration not stated)	?	.	18µM*	-14	.	.
N#Cc1ccc(CN2CCN(C(=O)c3cccc(S(=O)(=O)N4CCCCCC4)c3)CC2)cc1	?	-3%	?	-1	0%	3%
CC1(C)CC(=O)C2=C(C1)c1c(ccc3ncccc13)NC2c1cccs1 (configuration not stated)	3.7µM*	2%	5.2µM*	0	-19%	76%
SMILES	TDP1 cell noCPT	HepG2 tox	DT40 TDP1 CPT	IL-1B inflam inh	TGFb SMAD3 inh	ASM inhibitor
Cc1ccc(-n2c(=O)c3c4c(sc3n(CC(=O)Nc3ccccc3C)c2=O)CCCCC4)cc1C	-3%	2%	10%	.	3%	.
COCCn1c(SCC(=O)NNC(=O)c2ccccc2)nc2ccccc21	-20%	-1%	-9%	6	12%	-1%
CSCCC(NS(=O)(=O)c1ccc(Cl)cc1)C(=O)OCC(=O)N1CCOCC1 (configuration not stated)	-12%	-11%	-13%	5	5%	5%
CCN(c1cccc(C)c1)S(=O)(=O)c1ccc2c(c1)CCN2C(C)=O	16µM*	-16%	?	16	-18%	-2%
COc1ccc2nc(N(CCN(C)C)C(=O)c3ccc4ccccc4c3)sc2c1	-4%	8%	4%	-24	15%	2%
COc1ccc(N2C(=O)C(CC(=O)Nc3ccccc3)N(CCC3=CCCCC3)C2=O)cc1 (configuration not stated)	18µM*	2%	21µM*	.	1%	.
O=C(Cc1sc(Nc2ccccc2)nc1-c1ccccc1)NCc1ccccn1	?	4%	-14%	-7	19%	9%
Cc1oc(C(C)(C)C)cc1C(=O)N1CCN(c2ncccc2C(F)(F)F)CC1	23µM*	14%	?	-6	?	-2%
O=C(c1cc2c(=O)[nH]c3ccccc3c2s1)N1CCN(c2ccc(F)cc2)CC1	?	4%	?	.	-3%	.
Cc1cc2oc(=O)cc(CN(C)Cc3ccccc3)c2cc1C(C)C	?	6%	?	-12	-14%	-9%
Cc1c(S(=O)(=O)N2CCN(c3cccc(Cl)c3)CC2)c(=O)n(C)c(=O)n1C	0%	1%	11%	-13	-4%	1%
CCC(=O)NC(c1ccc(C)cc1)c1cc([N+](=O)[O-])c2cccnc2c1O (configuration not stated)	21µM*	-9%	?	42	?	-9%
COc1ccc(C=CC(O)CCN2CCC3CCC(C3)C2)cc1 (configuration not stated)	-12%	-16%	-2%	-18	-9%	-2%
O=C(Cn1nnc(-c2ccccc2Cl)n1)Nc1cccc(S(=O)(=O)N2CCCC2)c1	21µM*	7%	23µM*	?	?	-7%
CCCCc1c(-c2ccc(OC)cc2)ncn1CCc1ccccc1OC	23µM*	.	21µM*	-114*	.	.
O=C(NNC(=S)NC(=O)c1ccccc1)c1ccc(O)cc1	9.2µM*	-1%	16µM*	48	0%	-2%
Cc1cc(NC(=O)c2ccc(F)cc2)n(-c2ccccn2)n1	?	-22%	?	-68*	-5%	-1%
CCN(c1ccccc1)S(=O)(=O)c1ccc(NC(=S)NC(=O)c2cccs2)cc1	23µM*	-4%	?	7	?	-10%
CSCCC(NS(=O)(=O)c1ccc(Cl)cc1)C(=O)OCC(=O)N1CCCc2ccccc21 (configuration not stated)	18µM*	-10%	23µM*	-4	5%	-3%
